The source of these data is PubChem BioAssay AID488969 (Vanderbilt High Throughput Screening Facility, 2010).

The structures appear in SMILES notation. The full ranking holds about 110,000 compounds; the median of “z-score” is about -0.1, and the highest 2% start at about 2. What follows is part of a selection rich in the highest values, with near analogues and random picks from the rest. Calls of active or inactive are those of the source.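 Rule for the calls: active = z-score in the third read window above 3 or below -3; inactive = the rest.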

Sequence of Metabotropic glutamate receptor 8 (Rattus norvegicus) (P70579 whole entry, looked up): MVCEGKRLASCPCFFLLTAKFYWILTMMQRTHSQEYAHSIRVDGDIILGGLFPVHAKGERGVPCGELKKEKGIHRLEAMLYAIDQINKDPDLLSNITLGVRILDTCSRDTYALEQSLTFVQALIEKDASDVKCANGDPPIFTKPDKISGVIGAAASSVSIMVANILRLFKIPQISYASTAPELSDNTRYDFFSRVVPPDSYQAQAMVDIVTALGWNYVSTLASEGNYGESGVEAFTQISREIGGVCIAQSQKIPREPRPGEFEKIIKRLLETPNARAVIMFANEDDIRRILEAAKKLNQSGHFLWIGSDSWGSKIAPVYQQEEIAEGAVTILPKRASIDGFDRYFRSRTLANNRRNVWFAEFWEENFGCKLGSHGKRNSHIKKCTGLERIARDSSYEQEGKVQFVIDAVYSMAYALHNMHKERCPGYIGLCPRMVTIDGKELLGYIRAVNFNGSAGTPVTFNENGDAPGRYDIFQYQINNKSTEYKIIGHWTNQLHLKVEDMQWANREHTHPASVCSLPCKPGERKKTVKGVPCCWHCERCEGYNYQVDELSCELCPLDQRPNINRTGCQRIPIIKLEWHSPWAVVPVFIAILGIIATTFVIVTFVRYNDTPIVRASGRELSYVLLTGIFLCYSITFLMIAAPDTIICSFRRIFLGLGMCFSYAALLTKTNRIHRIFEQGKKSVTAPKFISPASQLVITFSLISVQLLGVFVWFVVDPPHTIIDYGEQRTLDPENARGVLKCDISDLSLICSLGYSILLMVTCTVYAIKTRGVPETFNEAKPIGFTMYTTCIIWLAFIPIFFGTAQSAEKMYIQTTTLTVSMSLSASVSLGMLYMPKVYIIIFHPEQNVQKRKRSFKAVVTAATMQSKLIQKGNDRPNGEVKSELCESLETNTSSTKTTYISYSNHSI

The test addresses Metabotropic glutamate receptor 8 (Rattus norvegicus) (UniProt P70579). Nature of the test: mGluR8 Gi/Go-coupled signaling modulation – cell-based, rat, thallium flux, HTS, primary screen (AID 488969). Particulars: HEK293 rat mGluR8, GIRK (G protein-gated inwardly rectifying potassium channel) thallium flux, FluoZin2; at 10 µM; stronger effect = higher value; submaximal glutamate (EC20) added with thallium.
The molecule `O=C(COc1ccccc1)OCc1csc(Nc2ccccc2)n1` showed a z-score of -0.693.

Turning to `O=C(O)c1ccccc1C(=O)Nc1n[nH]c(=S)s1`, the z-score is -0.153.

Take `c1csc(Cn2c(-c3cccs3)nc3ccccc32)c1`: the z-score is -1.65.

Turning to `Cc1ccc(C)c(N2C(=O)CN=C2Nc2ccccc2Cl)c1`, the z-score is -0.307.

In the case of `CON(c1nc(Cl)nc(N(C)C)n1)S(=O)(=O)c1ccccc1Cl`, the z-score is 2.79.

For the molecule `C=CCn1c(SCC(=O)NCc2ccco2)nc2sc(C)c(C)c2c1=O`, the z-score was -0.948.

As for `O=C(Nc1ccccc1)N1CCOCC1`, the z-score was -0.206.

Take `Cc1cccc(N2CCN(C(=O)Cn3sc4nc(C)cc(C)c4c3=O)CC2C)c1` (centres undefined): the z-score turned out to be 0.149.

In turn, `C=CCn1c(Oc2cc(C)ccc2C)nc2c1c(=O)n(C)c(=O)n2C` registered a z-score of 0.128.

In turn, `Cc1c(NC(=O)CSc2ccccc2C(=O)Nc2cccnc2)c(=O)n(-c2ccccc2)n1C` yielded a z-score of 2.06.

Take `COc1ccc(S(=O)(=O)N(CC(=O)N2CCN(c3ccccc3)CC2)c2ccccc2)cc1`: the z-score amounted to 2.25.

`Cc1cccc(/C=N/n2c(-c3ccncc3)n[nH]c2=S)c1`: the z-score was -0.531.

In the case of `O=C(NC(=S)Nc1ccccc1N1CCCCC1)c1cccs1`, the z-score came to -0.0387.

In turn, `O=C(Cn1nnc(-c2ccccc2F)n1)Nc1ccc2c(c1)OCO2` yielded a z-score of 2.41.

In the case of `Cc1ccc(SCc2nc3ccccc3[nH]2)cc1`, the z-score stood at -0.0609.

On to `Clc1cccc(/C=N/Nc2nc(Cl)nc3ccccc23)c1`, for which the z-score is -0.0962.

The molecule `CCCCNC(=O)/C=C/c1cccs1` had a z-score of -0.364.

`CC1=NN(C(=O)COc2ccc(C)c(C)c2)C(O)(c2ccc(Cl)cc2)C1` (centres undefined) had a z-score of -0.32.

Molecule `Cn1c(-c2ccc(C(C)(C)C)cc2)n[nH]c1=S` returned a z-score of 1.92.

In turn, `Cc1ccccc1OCCCC(=O)Nc1ccc2c(c1)OCO2` came in with a z-score of 0.157.

Consider `O=C(NC(=S)Nc1ccccc1N1CCOCC1)c1cccs1`, for which the z-score was 4.28 (active).

Regarding `Cn1c(SCc2ccc(Br)cc2)nnc1-c1ccncc1`, the z-score stood at -0.143.

`O=C1C=C(c2ccccc2)C(=O)N1Nc1ccccc1` gave a z-score of 0.219.

`Cc1cc(C(=O)Nc2sc3c(c2C#N)CCC3)no1` showed a z-score of -0.0664.

The molecule `CCN(CC)C(=S)SCC(=O)Nc1nc(-c2ccccc2)c(-c2ccccc2)o1` returned a z-score of -0.0668.

In the case of `COc1ccc(-n2c(N)c(C(=O)NCc3cccnc3)sc2=S)cc1`, the z-score is 0.463.

`Cc1ccc(S(=O)(=O)N(C)CCCC(=O)Nc2cccc3ccccc23)cc1` displayed a z-score of -0.456.

On to `CCc1ccc(C(=O)N2CCCC2)s1`, for which the z-score was 0.0133.

Regarding `Cc1nc2ccccc2n1CC(O)Cn1c2ccccc2c2ccccc21` (centres undefined), the z-score was 0.752.

`CC(=O)Nc1ccc(SCC(=O)Nc2ccccc2-c2ccccc2)cc1` registered a z-score of -0.153.

Regarding `CCCCC(=O)Nc1ccccc1C(=O)N1CCOCC1`, the z-score was 0.0261.

On to `COc1ccc(NC(=O)OCCn2c([N+](=O)[O-])cnc2C)cc1`, for which the z-score worked out at -0.144.

The molecule `Cc1nn(C)c(C)c1CNC(=O)c1nn2c(c1Cl)NC(c1cccs1)CC2C(F)(F)F` (centres undefined) came in with a z-score of -0.0188.

`CCCC(=O)N=C1SC2CS(=O)(=O)CC2N1c1ccc(-c2nc3ccc(C)cc3s2)cc1` (centres undefined) came in with a z-score of -0.238.

Molecule `COC(=O)c1c(NS(=O)(=O)c2ccc3ccccc3c2)sc2c1CCCC2` came in with a z-score of 0.384.

Regarding `c1ccc(Nc2nc(-c3ccccn3)cs2)cc1`, the z-score was found to be -0.545.

In the case of `CCC(=O)Nc1c(-c2ccc(OC)cc2)c(=O)c2ccccc2n1C`, the z-score amounted to 2.76.

As to `CCOC(=O)c1c(C)[nH]c(C)c1C(=O)COC(=O)/C=C/c1ccc(OC(F)F)cc1`, the z-score amounted to -0.244.

As to `CC(=O)Nc1ccc(C(=O)N2CCCC2)cc1`, the z-score was found to be -0.0468.

`NC(=S)N/N=C/c1ccccc1` gave a z-score of 0.103.

In turn, `CCc1cccc(NC(=O)C2CCCC2)c1` registered a z-score of 0.366.

`CCc1ccc(OCC(=O)NC(NC(=S)Nc2ccccc2OC)C(Cl)(Cl)Cl)cc1` (centres undefined): the z-score is -0.163.

Turning to `O=C(NCCc1ccc(Cl)cc1)C1CCCN(S(=O)(=O)c2cnc[nH]2)C1` (centres undefined), the z-score is 0.0211.

With `Cc1ccc(/C=N/n2c(-c3cccnc3)n[nH]c2=S)s1`, the z-score was -0.311.

Molecule `CCc1cc(-c2n[nH]c(=S)n2C(C)c2ccccc2)cs1` (centres undefined) returned a z-score of 2.55.

`COc1ccccc1NC(=O)COc1ccc(Br)cc1CO` gave a z-score of 2.95.

Turning to `O=C(Cc1csc(Nc2nc(=S)[nH]c3ccccc23)n1)NCc1ccc(Cl)cc1`, the z-score is 7.05 (active).

`CCOC(=O)COc1cc(Br)c(/C=N/Nc2ccccc2)cc1OC` showed a z-score of -0.0959.

As for `CCOc1ccc(C(=O)CN2CCN(S(=O)(=O)c3ccc(OC)cc3)CC2)cc1`, the z-score amounted to -0.414.

Molecule `COc1cccc(-c2nnc(NC(=O)C(C)C)o2)c1` gave a z-score of 0.295.

On to `O=C(Nc1ccc2oc(-c3ccccc3)nc2c1)C1CCCO1` (centres undefined), for which the z-score was -0.123.

`COC(=O)c1[nH]c2ccc(C)cc2c1NC(=O)CN1CCCC(C)(C)C1`: the z-score is -0.603.

Regarding `O=C(NC(=S)Nc1ccccc1N1CCCC1)c1ccc([N+](=O)[O-])cc1`, the z-score was 14.4 (active).

The molecule `CCCC12CN3CCN(CC(C3)/C1=N\NC(=O)c1ccccc1N)C2` came in with a z-score of -0.119.

In the case of `Fc1cccc(/C=N/NC(=S)Nc2ccccc2Cl)c1`, the z-score is 11.2 (active).

In turn, `COC(=O)C(C)C1Sc2ccccc2NC1=O` (centres undefined) came in with a z-score of -0.34.

Consider `C=CCn1c(NCCc2ccccc2)nc2c1c(=O)n(C)c(=O)n2C`, for which the z-score was 0.0292.

In turn, `CC(C)(C)C1CCC2(CC1)C(Nc1cccc(C(F)(F)F)c1)=NC(=S)N2CC#N` (centres undefined) had a z-score of 2.58.

`O=C(CSc1nc2nc3c(cc2c(=O)n1-c1ccccc1)CCCC3)Nc1ccccc1` registered a z-score of -0.468.

`CNc1nc(CCN2C(=O)c3ccccc3C2=O)cs1` gave a z-score of -0.0681.

In turn, `Cc1nn2c([nH]c(=O)c3ccccc32)c1C=O` yielded a z-score of 0.184.

In the case of `O=C(CCc1nc(-c2ccc(Cl)cc2)no1)OCc1ccc(Br)cc1`, the z-score was found to be -0.0119.

Molecule `O=C(CSc1ccc2ccccc2c1)NCc1cccs1` registered a z-score of 0.0417.

`Cc1ccc(-n2ncc3c(SCc4cccc(C)c4)ncnc32)cc1` showed a z-score of 2.66.

Consider `Cc1ccc(C2N(c3ccc(F)cc3)C(=O)C3CCCN32)cc1` (centres undefined), for which the z-score was 0.214.

`Cn1ncc2c(NCc3ccccc3)ncnc21` showed a z-score of -0.129.

As for `O=C(Nc1ccccc1)Nc1nccs1`, the z-score is 1.3.

In the case of `O=C(CSCC(=O)N1CCOCC1)Nc1nc(-c2ccc3c(c2)OCO3)cs1`, the z-score amounted to 2.

In the case of `CCC(C)(C(=O)NC1CCCCC1)N(C(=O)c1ccccn1)c1ccc(C)cc1` (centres undefined), the z-score turned out to be -0.103.
